Compounds without any hit were thinned out: in the full panel of roughly 83,000, 20% have a hit.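 Note: values are percent growth. 100 is the growth of untreated cells, values between 100 and 0 indicate rising inhibition; between -100 and 0 indicates cell death.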 Values without a mark were called inactive. The source made the active and inactive calls. How the source made its calls: active means growth percent below 10; inactive means the rest.
These compounds were tested on NCI-H23 lung (assay: NCI-60 one-dose screen, 48 h (100 = growth as untreated, 0 = no growth, -100 = all killed)). Details: 10 µM unless noted.

Compound | growth
C[PH+](c1nc2ccccc2nc1[PH+](C)C(C)(C)C)C(C)(C)C.C[PH+](c1nc2ccccc2nc1[PH+](C)C(C)(C)C)C(C)(C)C.[Au+].[Cl-] (centres undefined) | -90.2% (active)
CN(C)CCNC(=O)c1cc2c3cc(Cl)ccc3[nH]c2c2ncccc12 | 32.5%
CNC(=O)c1ccccc1Oc1nc(Nc2cc(OC)c(OC)c(OC)c2)ncc1Br | 55.2%
O=C(c1ccccc1)c1ccc(C2CCCCC2)cc1 | 95%
CCCCCCCC[C@@H]1N[C@@H](C(=O)OC)Cc2c1[nH]c1ccccc21 | 92.1%
Cc1cc(N2CCCCC2)cc(C)c1-c1csc(NC(=O)c2ccncc2)n1 | 45.1%
Cc1nc2sc(C(=O)Nc3ccc(Br)cc3)c(N)c2cc1C(O)c1ccccc1 (centres undefined) | 61.1%
CCN(CC)CC(O)COc1c(Br)c(Br)c(Br)c2c1OC(C)(C)C2 (centres undefined) | 96.1%
Cc1cccc(CNc2c3ccccc3nc3ccccc23)c1 | 29.7%
Fc1cc2c(cc1Cl)N(c1ncnc3ccc(-c4ccc5n[nH]nc5c4)cc13)CC2 | 79.6%
CC/C(=C(/c1ccc(Cl)cc1)c1ccc(OCCN(C)C)cc1)c1ccc(Cl)cc1 | 73.5%
Cn1cc(-c2nonc2-c2cn(C)c3ccccc23)c2ccccc21 | 43.1%
COC12C=C/C(=C(/C(=O)OCc3ccncc3)C(=O)CCCCCCCCC3(OC)C=C/C(=C(/C(=O)OCc4ccncc4)C(=O)CCCCCCCC1)O3)O2 | -61.1% (active)
COc1cc2ncnc(Nc3ccc(F)c(Cl)c3)c2cc1OCC(=O)N1CCN(c2ccccc2)CC1 | 88%

— PubChem BioAssay (NCI)
